# In paper PMC12214610:
# Key:
# [1] = molecular target: Glutamate synthase [NADPH] small chain (UniProt P09832)
# [2] = molecular target: Glycine--tRNA ligase beta subunit (UniProt P00961)
# [3] = molecular target: Integration host factor subunit beta (UniProt P0A6Y1)
# Myosin-9 = Myosin-9 (UniProt P35579)
# [4] = molecular target: Phenylalanine--tRNA ligase alpha subunit (UniProt P08312)
# [5] = molecular target: Succinate--CoA ligase [ADP-forming] subunit alpha (UniProt P0AGE9)
# Transketolase 2 = Transketolase 2 (UniProt P33570)
# Transketolase 2, sequence (P33570 whole entry): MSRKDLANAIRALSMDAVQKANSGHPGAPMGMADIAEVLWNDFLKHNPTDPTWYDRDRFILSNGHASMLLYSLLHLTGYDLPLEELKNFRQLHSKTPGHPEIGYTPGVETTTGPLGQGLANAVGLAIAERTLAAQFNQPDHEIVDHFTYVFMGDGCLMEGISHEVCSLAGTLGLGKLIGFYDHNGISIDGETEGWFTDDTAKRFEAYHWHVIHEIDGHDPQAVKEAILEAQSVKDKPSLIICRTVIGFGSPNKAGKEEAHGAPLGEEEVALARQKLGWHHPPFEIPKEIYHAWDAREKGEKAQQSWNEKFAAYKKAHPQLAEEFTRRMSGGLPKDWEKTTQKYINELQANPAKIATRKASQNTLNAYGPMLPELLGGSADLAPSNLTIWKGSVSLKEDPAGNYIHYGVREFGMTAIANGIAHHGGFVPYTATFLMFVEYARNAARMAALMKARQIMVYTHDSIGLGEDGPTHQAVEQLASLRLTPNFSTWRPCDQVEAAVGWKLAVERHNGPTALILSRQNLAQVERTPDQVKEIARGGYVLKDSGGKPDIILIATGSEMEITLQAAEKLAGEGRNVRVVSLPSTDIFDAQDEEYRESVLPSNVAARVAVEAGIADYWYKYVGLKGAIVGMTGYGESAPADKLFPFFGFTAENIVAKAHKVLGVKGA
# [6] = molecular target: Uncharacterized protein YqjD (UniProt P64581)
# Uncharacterized protein YqjD, sequence (P64581 whole entry): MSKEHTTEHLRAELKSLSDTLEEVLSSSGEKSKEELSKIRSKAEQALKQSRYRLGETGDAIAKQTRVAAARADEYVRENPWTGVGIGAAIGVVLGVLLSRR
# [7] = molecular target: Unconventional myosin-XVIIIa (UniProt Q92614)
# Myosin-9, sequence (P35579 whole entry): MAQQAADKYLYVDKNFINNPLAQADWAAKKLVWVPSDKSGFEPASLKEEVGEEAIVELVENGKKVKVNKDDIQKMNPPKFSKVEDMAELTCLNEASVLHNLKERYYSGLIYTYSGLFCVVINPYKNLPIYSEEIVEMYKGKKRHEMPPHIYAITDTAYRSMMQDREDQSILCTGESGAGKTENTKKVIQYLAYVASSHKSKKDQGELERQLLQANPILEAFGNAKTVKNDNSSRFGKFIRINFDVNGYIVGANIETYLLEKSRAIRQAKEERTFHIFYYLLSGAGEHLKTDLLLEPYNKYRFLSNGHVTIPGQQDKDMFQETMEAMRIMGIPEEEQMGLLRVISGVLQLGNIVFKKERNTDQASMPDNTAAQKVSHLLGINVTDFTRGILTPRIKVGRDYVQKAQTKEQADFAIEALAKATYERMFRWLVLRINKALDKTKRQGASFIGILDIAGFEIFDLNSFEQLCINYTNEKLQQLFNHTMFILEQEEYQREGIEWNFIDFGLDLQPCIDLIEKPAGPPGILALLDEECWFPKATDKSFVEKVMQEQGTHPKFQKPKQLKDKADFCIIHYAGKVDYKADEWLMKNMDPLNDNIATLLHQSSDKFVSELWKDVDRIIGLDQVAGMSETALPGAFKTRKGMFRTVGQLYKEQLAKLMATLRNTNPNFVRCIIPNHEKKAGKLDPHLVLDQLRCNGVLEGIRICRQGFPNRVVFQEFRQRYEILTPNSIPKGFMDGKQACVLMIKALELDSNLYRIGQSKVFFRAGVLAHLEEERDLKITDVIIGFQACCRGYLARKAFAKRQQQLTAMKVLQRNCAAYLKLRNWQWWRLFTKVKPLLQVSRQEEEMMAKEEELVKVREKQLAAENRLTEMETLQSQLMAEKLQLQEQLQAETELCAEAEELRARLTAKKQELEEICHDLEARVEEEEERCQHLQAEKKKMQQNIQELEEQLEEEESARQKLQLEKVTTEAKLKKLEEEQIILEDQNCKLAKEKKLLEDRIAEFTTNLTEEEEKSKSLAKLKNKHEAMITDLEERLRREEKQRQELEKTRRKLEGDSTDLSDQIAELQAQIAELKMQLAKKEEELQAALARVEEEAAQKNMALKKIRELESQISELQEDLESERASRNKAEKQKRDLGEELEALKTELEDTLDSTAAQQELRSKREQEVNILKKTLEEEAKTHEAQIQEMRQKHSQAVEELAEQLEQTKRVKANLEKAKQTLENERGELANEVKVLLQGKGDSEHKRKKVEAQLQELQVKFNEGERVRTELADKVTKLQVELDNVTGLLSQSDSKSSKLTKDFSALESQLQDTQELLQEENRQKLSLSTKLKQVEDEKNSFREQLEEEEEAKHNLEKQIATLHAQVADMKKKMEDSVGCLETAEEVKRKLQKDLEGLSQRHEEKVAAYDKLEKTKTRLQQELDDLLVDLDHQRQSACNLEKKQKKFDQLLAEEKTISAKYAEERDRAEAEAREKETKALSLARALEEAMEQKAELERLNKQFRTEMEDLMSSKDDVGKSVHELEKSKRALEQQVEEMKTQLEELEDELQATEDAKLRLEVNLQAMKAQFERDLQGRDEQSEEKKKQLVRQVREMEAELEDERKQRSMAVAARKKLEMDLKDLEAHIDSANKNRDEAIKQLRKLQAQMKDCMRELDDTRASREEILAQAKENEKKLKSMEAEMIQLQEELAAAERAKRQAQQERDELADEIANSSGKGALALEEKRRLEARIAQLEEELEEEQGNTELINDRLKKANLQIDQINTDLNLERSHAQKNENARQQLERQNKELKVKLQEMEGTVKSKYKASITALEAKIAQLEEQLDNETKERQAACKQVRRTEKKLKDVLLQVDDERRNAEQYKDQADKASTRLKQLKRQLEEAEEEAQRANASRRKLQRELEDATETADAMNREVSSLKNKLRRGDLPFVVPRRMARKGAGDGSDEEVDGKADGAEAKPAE
# Succinate--CoA ligase [ADP-forming] subunit alpha, sequence (P0AGE9 whole entry): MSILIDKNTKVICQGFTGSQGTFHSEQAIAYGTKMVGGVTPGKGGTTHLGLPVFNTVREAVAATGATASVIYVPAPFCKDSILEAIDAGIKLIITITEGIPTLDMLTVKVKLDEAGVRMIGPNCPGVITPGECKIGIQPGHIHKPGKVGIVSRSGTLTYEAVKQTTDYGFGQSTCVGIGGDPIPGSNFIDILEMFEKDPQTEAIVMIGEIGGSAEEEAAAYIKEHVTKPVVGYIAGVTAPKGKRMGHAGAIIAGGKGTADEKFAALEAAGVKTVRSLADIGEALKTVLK
# Integration host factor subunit beta, sequence (P0A6Y1 whole entry): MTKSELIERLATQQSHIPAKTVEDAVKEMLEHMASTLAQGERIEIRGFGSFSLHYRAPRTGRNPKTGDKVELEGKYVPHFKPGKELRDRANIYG
# Glutamate synthase [NADPH] small chain, sequence (P09832 whole entry): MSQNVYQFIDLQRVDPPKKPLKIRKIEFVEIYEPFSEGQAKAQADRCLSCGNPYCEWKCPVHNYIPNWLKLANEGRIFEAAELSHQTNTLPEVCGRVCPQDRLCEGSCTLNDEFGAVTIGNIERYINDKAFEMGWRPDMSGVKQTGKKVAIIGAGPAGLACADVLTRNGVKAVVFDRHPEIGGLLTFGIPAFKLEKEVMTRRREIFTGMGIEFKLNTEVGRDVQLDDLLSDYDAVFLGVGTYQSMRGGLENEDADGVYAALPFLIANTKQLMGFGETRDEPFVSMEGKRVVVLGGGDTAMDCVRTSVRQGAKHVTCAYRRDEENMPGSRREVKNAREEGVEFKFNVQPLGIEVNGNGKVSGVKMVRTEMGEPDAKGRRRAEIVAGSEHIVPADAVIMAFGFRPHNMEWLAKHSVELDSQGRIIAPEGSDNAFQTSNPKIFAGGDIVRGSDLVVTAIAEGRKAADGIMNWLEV
# Phenylalanine--tRNA ligase alpha subunit, sequence (P08312 whole entry): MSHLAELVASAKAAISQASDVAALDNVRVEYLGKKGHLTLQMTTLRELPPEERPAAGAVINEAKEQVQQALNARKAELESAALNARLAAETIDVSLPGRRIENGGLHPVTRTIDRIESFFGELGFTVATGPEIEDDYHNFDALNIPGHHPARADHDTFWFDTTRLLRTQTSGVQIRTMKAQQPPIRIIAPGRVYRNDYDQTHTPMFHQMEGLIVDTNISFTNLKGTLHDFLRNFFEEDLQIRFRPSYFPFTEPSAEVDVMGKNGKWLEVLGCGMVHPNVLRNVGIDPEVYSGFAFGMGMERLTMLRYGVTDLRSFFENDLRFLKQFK
# Glycine--tRNA ligase beta subunit, sequence (P00961 whole entry): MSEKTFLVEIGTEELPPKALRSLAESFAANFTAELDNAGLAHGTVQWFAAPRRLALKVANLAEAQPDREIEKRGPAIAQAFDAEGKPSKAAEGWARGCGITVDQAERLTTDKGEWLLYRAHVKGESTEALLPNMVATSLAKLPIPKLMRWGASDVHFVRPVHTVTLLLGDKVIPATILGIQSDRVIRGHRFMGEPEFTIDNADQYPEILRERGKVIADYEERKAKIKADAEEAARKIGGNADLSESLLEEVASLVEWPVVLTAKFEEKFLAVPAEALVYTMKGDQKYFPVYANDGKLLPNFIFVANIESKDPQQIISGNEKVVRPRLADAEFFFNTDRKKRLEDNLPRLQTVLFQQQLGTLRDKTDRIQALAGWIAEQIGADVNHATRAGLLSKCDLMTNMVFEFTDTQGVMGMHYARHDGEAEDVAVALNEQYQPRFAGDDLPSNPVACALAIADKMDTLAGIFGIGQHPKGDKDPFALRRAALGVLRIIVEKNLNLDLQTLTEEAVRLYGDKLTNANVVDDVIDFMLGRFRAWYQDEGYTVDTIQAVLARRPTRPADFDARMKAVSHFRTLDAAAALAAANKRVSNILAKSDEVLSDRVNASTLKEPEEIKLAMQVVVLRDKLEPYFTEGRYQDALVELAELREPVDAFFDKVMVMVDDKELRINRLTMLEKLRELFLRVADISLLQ
substance,measurement,setting,value
"Glutamate synthase [NADPH] large chain, P09831",listed as a hit,[1],yes
"Glycine--tRNA ligase alpha subunit, P00960",listed as a hit,[2],yes
"Integration host factor subunit alpha, P0A6X7",listed as a hit,[3],yes
"Myosin regulatory light polypeptide 9, P24844",listed as a hit,Myosin-9,yes
"Phenylalanine--tRNA ligase beta subunit, P07395",listed as a hit,[4],yes
"Succinate--CoA ligase [ADP-forming] subunit beta, P0A836",listed as a hit,[5],yes
"Transketolase 1, P27302",listed as a hit,Transketolase 2,yes
"Protein ElaB, P0AEH5",listed as a hit,[6],yes
"Myosin-9, P35579",listed as a hit,[7],yes
